# Data from PubChem BioAssay (NCI).
# The panel holds about 83,000 compounds, 20% with a hit somewhere; the sample as a whole holds those more often.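 Method: cells in 96-well plates; compound added at one concentration; 48 h incubation; percent growth measured; values under 10 scored active.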 A number with no mark means an inactive call. Calls of active or inactive are those of the source.
# Assays:
# Assay in all cases: NCI-60 one-dose screen, 48 h (100 = growth as untreated, 0 = no growth, -100 = all killed)
# Settings in all cases: 10 µM
# [1] = system: SN12C renal
# [2] = system: UO-31 renal
# [3] = system: TK-10 renal
# [4] = system: ACHN renal
# [5] = system: CAKI-1 renal
# [6] = system: A498 renal
# [7] = system: CCRF-CEM leukemia
# [8] = system: MOLT-4 leukemia
# [9] = system: SR leukemia
# [10] = system: OVCAR-8 ovarian
# [11] = system: OVCAR-5 ovarian
# [12] = system: OVCAR-4 ovarian
# [13] = system: SK-OV-3 ovarian
# [14] = system: IGROV1 ovarian
# [15] = system: OVCAR-3 ovarian
# [16] = system: HS 578T breast
# [17] = system: NCI/ADR-RES ovarian
# [18] = system: T-47D breast
# [19] = system: RPMI-8226 leukemia
Structure (SMILES),growth [1],growth [2],growth [3],growth [4],growth [5],growth [6],growth [7],growth [8],growth [9],growth [10],growth [11] [%],growth [12],growth [13],growth [14],growth [15],growth [16],growth [17],growth [18],growth [19]
CSc1cc(SC)ncn1,94.4%,86.7%,94%,107%,106%,98.8%,94%,105%,98.2%,105%,105,113%,104%,116%,124%,115%,118%,105%,–
CCOC(=O)C(CSC(c1ccccc1)(c1ccccc1)c1ccccc1)NC(=O)C(CSC(c1ccccc1)(c1ccccc1)c1ccccc1)NC(c1ccccc1)(c1ccccc1)c1ccccc1 (stereo not given),110%,94.8%,118%,104%,87%,91.3%,100%,110%,–,95.6%,106,105%,109%,115%,119%,99.5%,109%,108%,105%
Clc1ccc2c(NCCCNc3nccc(Nc4ccc(Br)cc4)n3)ccnc2c1,-65.1% (active),-72.3% (active),-90.4% (active),-90.6% (active),-80.4% (active),19.6%,-24.5% (active),-44.6% (active),–,-65.2% (active),15.3,-9.2% (active),-44.1% (active),24.2%,-22.8% (active),-56% (active),0.467% (active),-56.2% (active),-59.9% (active)
NC(=S)N=Nc1c(O)c2ccccc2c2ccccc12,-88.7% (active),42.5%,116%,60.7%,83.5%,101%,106%,100%,–,36%,107,73.6%,92.3%,68.9%,29.9%,62%,27.1%,68.3%,58.7%
O=S(=O)(NCCCNc1nccc(-c2c(-c3ccc(F)cc3)nc3sccn23)n1)c1ccc2ccccc2c1,49.2%,13.1%,35.4%,39%,33.2%,62.4%,28.3%,35%,–,29.7%,78.7,56.8%,65.2%,22.8%,75.3%,71.1%,42.5%,17.4%,35.9%
CCN1CCC2(CC1)OC(c1ccccc1)C(c1ccccc1)O2 (stereo not given),110%,87.2%,103%,109%,111%,98.9%,91.7%,96.5%,–,106%,95.4,110%,121%,144%,114%,115%,107%,103%,101%
COc1ccc(Nc2ccnc(NCCNc3ccnc4cc(Cl)ccc34)n2)cc1,57.7%,44.8%,71.6%,57.3%,60.6%,37.3%,42.1%,18%,–,59.5%,51.2,37.1%,74.7%,24.6%,60.3%,76.8%,66.8%,34.9%,-22.9% (active)
FC(F)(F)c1ccc(-c2cnc(Cl)nc2N2CCC3(CC2)OCCO3)cc1,103%,69.5%,89.8%,92.6%,86.5%,75.8%,91.1%,74%,–,95%,92.9,89.9%,88.9%,83.6%,96%,105%,87.4%,88.8%,76.3%
CNc1ncc(-c2ccc(C(F)(F)F)cc2)c(NC2CCCCCC2)n1,84%,38.4%,83.5%,73.1%,60.9%,83.4%,70.2%,68.2%,43.9%,84.2%,88.8,70.1%,–,63.9%,78.2%,99.6%,65.2%,45.8%,32.1%
O=C1OCC2=C1C(c1cccc(Cl)c1)c1cc3c(cc1N2CCO)OCO3 (stereo not given),42.9%,45.1%,58.2%,46.3%,39.6%,-7.88% (active),9.39% (active),26.4%,32.5%,25.1%,31.2,64.5%,–,44%,-50.6% (active),-5.17% (active),-11% (active),62.6%,22.4%
COc1ccc(-c2nn(-c3cccc(NC(=O)Nc4cc(C(F)(F)F)cc(C(F)(F)F)c4)c3)cc2-c2ccncc2)cc1Cl,18.9%,-11.6% (active),11.8%,11%,-12.3% (active),-16.5% (active),-17.8% (active),-15.3% (active),-19.6% (active),1.12% (active),18.7,16.4%,–,4.91% (active),5.75% (active),0.225% (active),5.83% (active),2.31% (active),-25.1% (active)
COC(=O)[C@@H]1[C@H](O)[C@H](C)[C@H](O)[C@@](C)(O)/C=C\C=C(C)C(=O)Nc2c(C)c(OC(C)=O)c3c(c2O)C(=O)C(C)=C2OCOC(=C23)C(C)=C[C@@](C)(O)[C@H](O)[C@@H](C)[C@H]1OC(C)=O,108%,88.7%,126%,110%,100%,120%,111%,95.6%,92.1%,–,–,117%,117%,88.4%,112%,110%,114%,102%,-13.2% (active)
CCCCN(CCCC)c1cc(C(=O)CCCCCN)c2ccccc2n1,89.7%,-21.9% (active),82.6%,85.5%,-45.4% (active),72.6%,-70.4% (active),-61.5% (active),–,9.35% (active),105,100%,101%,-73.6% (active),-96.9% (active),96%,71.6%,92.9%,-67.9% (active)
Cc1cc(C)c2c(n1)sc1c(Nc3ccc(Cl)cc3)ncnc12,-20.9% (active),-19.8% (active),47.7%,1.33% (active),12.1%,-9.23% (active),4.05% (active),-6.2% (active),3.86% (active),4.06% (active),29,84.4%,–,70.8%,33.3%,76.5%,15.1%,23.4%,23.7%
O=S(=O)(Nc1ccccn1)c1ccc(N=Nc2ccc(O)c3ncccc23)cc1,5.49% (active),-24.1% (active),-1.22% (active),-1.83% (active),-4.15% (active),-11.5% (active),7.55% (active),4.77% (active),0.457% (active),1.26% (active),–,8.85% (active),-7.21% (active),-1.59% (active),14.4%,13.5%,14.1%,-6.2% (active),-15.1% (active)
C[C@@H]1C=C2C(=O)O[C@@H]3CC[C@H](C1)[C@]23O,81%,63.4%,75.8%,72.3%,50.6%,129%,18.6%,62.8%,–,78.3%,104,76.5%,105%,42.2%,66.9%,96.4%,93.2%,26.3%,75.8%
CSc1nn(-c2ccccc2)c2ncnc(Oc3ccc(C)cc3)c12,88.8%,84.4%,94.2%,76%,84.8%,67.8%,90.5%,94.9%,91.8%,50.7%,92.5,9.15% (active),–,92.7%,98.1%,85.9%,93.4%,83.4%,92.4%
